Hits are enriched below; roughly 21% of the tested compounds scored in any of these assays.
Pf growth 48h = P. falciparum growth inhibition at 48 hours (one generation); P. falciparum luciferase growth in erythrocytes, 48 h; 310,000 compounds, 5.9% hits; Potency, µM (series often up to 28.7 µM), without a hit: top-dose activity change, negative = inhibition, most hits filed as inhibitors; AID 504832; note: potency is the fitted concentration of half-maximal effect; % is set by controls: 0 for no effect and ±100 for the full control effect
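Growth was read as firefly luciferase luminescence after a 48 h, 37 C, 5% CO2 exposure of compounds to reporter-bearing P. falciparum cultures (0.1% parasitemia, 2% hematocrit final) in Albumax-supplemented RPMI 1640.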
Shiga toxin inh = inhibitors of Shiga toxin in Vero cells. Vero cells, Shiga toxin protein synthesis inhibition reporter. inhibition, % at 38.7 µM. 290,000 compounds, 9.2% hits; in the data active = inhibition mostly above about 28%, no sharp cut-off; inactive = mostly below about 43%; note: 0% is about no effect
NS1 inh = influenza NS1 inhibition; 270,000 compounds, 0.4% hits; Potency, µM (series often up to 46.1 µM), without a hit: at the highest dose activity, positive = more growth; calls by dose curve; note: potency is the fitted concentration of half-maximal effect; actives are rising curves; nearly all actives have a fitted effect of over 50% in size
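S. cerevisiae expressing influenza A NS1, grown in glucose, washed, then diluted 1:100 into pH 6.0 -URA galactose medium with 23 nl compound. Growth recovery read as OD600; NS1-free strain serves as control.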
Giardia FBPA inh = inhibitors of Giardia lamblia fructose-1,6-bisphosphate aldolase | purified Giardia FBPA | Potency, µM (top dose mostly 59.6 µM), for inactives: top-dose activity, negative = inhibition, actives largely listed as inhibitors | 290,000 compounds, 0.71% hits | AID 2451; note: potency is the fitted concentration of half-maximal effect; % is set by controls: 0 for no effect and ±100 for the full control effect; nearly all actives have a fitted effect of over 55% in size
Target sequence (A8B2U2 whole entry, looked up): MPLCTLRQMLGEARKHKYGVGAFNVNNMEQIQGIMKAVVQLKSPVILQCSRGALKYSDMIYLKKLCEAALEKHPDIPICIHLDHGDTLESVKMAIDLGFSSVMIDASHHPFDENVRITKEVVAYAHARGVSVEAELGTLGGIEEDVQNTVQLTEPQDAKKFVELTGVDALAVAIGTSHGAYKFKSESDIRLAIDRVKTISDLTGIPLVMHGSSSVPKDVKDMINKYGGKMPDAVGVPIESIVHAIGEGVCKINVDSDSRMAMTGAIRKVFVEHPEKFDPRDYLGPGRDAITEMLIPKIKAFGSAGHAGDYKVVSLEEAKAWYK
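Giardia FBPA (40 nM reagent) was preincubated 10 min at RT with compound (up to 57.5 uM final), then substrate plus GAPDH/TPI/NAD/arsenate coupling system with diaphorase/resazurin was added; resorufin fluorescence (525/598 nm) was read after 20 min.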
Pf growth 96h = P. falciparum growth inhibition at 96 hours | P. falciparum luciferase reporter growth, 96 h | Potency, µM (highest dose often 28.7 µM), inactives show at the top dose activity change, negative = inhibition, usual class: inhibitors | 320,000 compounds, 6.9% hits; note: potency is the fitted concentration of half-maximal effect; % is set by controls: 0 for no effect and ±100 for the full control effect
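Erythrocytes infected with luciferase-expressing P. falciparum were dispensed at 2% hematocrit and 0.05% parasitemia (final), then incubated with compounds 96 hours at 37 C in 5% CO2. Luminescence after detection reagent addition reported growth.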
CHX counter = affects cycloheximide protein synthesis inhibition readout, counter-screen; cell reporter, cycloheximide protein synthesis inhibition counterscreen; max response, %; AID 2314; 300,000 compounds, 12% hits; in the data active = max response mostly above about 13%, no sharp cut-off; inactive = mostly below about 14%; note: read at 38.3 µM for the half of the compounds with a filed dose; 0% is about no effect
* hit, by the source's call; i = inactive; ? = inconclusive; · = not tested or not shown; [ ] = another dose, or the depositor's remark. Unless noted, calls come from the whole dose curve; as a rule, active = well fitted curve in the direction sought with a large enough effect; inconclusive = small, poorly fitted or top-dose-only effect, or another doubt; inactive = no such curve, though single readings can be large; an effect the other way counts as inactive or inconclusive.

SMILES	Pf growth 48h	Shiga toxin inh	NS1 inh	Giardia FBPA inh	Pf growth 96h	CHX counter
COc1cc(NC(=O)c2cc(C(C)C)on2)c(OC)cc1Cl	13µM*	32	-9%	-9%	-11%	13*
CCCN1CCN(CCCNC(=O)CN2C(=O)C(CC)Oc3ccccc32)CC1 (centres undefined)	0%	-6	-15%	-3%	0%	-4
N/C(=N\c1nc(CSc2ccccn2)cc(=O)[nH]1)Nc1ccc(Cl)cc1Cl	?	-12	1%	0%	?	-3
CCC1CCCCN1CCCNC(=O)C1CC(=O)N(CCc2ccccc2)C1 (centres undefined)	-12%	-9	-21%	0%	?	0
COc1ccc2c(c1OC)c(=O)n1c3ccc(OC(C)C(=O)NCCN4CCOCC4)cc3c3ccnc2c31 (centres undefined)	?	-5	-35%	-5%	3.7µM*	-3
COc1ncc2nc(-c3cn(C)c4ccccc34)c(=O)n(C)c2n1	·	·	·	-8%	·	·
Cc1cc(C)c(NC(=O)C2CSCCS2)c(C)c1 (centres undefined)	61%	57*	0%	2%	94%	20*
Oc1c(C(Nc2ccccn2)c2ccccn2)ccc2cccnc12 (centres undefined)	2.9µM*	-13	-94%	?	·	-4
CCn1c(SCC(=O)N2CCC(C)CC2)nc2c1c(=O)n(C)c(=O)n2C	25%	-11	-5%	-2%	24%	-6
COc1ccc(C(=O)C[n+]2ccc3c(c2)nc(-c2ccccc2)n3C)cc1	2.3µM*	-10	12%	7%	33%	-2
OCC(Cc1ccccc1)NCc1ccccc1C(F)(F)F (centres undefined)	-6%	-1	11%	0%	33%	-2
CCn1cnc2c(Nc3cc(F)cc(F)c3)nc(C#N)nc21	0.83µM*	·	·	·	0.29µM*	·
CCOC(=O)N1CCN(CC(O)COc2ccccc2[N+](=O)[O-])CC1 (centres undefined)	7%	18	4%	-21%	?	11*
OC(CN1CC=C(c2ccccc2)CC1)c1ccccc1 (centres undefined)	?	24	21%	7%	?	9
CC(C)CNC(=O)COC(=O)c1cc(Cl)cc(Cl)c1N	·	7	-14%	3%	-29%	-3
N#Cc1c(NC(=O)C(F)(F)F)sc2c3c(=O)c4ccccc4c(=O)c=3oc3ccccc3c12	·	·	-2%	·	·	·
COc1cc(CC(=O)OCC(=O)c2c[nH]c3ccccc23)cc(OC)c1OC	4.1µM*	·	·	·	13µM*	·
COc1cc(C(CC(=O)Nc2ccc(Cl)cn2)N2Cc3ccccc3C2=O)cc(OC)c1OC (centres undefined)	?	-8	4%	6%	19%	-1
C[C@H](NC(=O)c1nc[nH]c1C(=O)N1CCNCC1)C(=O)OC(C)(C)C	8%	·	·	·	19%	·
Cc1ccc(S(=O)(=O)N2CCOC2CNC(=O)C(=O)NCCN(C)C)cc1 (centres undefined)	-5%	-25	5%	·	8%	-3
CSCCC1Nc2ccc(S(=O)(=O)N3CCOCC3)cc2NC1=O (centres undefined)	-24%	-6	·	-1%	10µM*	1
CN(C)c1ccc(O)c2c1CC1CC3[C@@H](N(C)C)C(=O)C(C(N)=O)=C(O)[C@]3(O)C(=O)C1=C2O (some centres undefined)	4.7µM*	-10	-2%	?	0.33µM*	-2
O=C(NCc1ccc(Cl)cc1)C(=O)NCC1OCCN1C(=O)c1cccs1 (centres undefined)	-5%	-14	7%	-1%	34%	-1
O=Cc1c(NCc2ccc(F)cc2)c2ccccc2[nH]c1=O	-12%	-6	-17%	-17%	10µM*	-2
COCCCNC(=O)c1ccccc1-c1cc(C)no1	31%	1	-4%	3%	57%	-1
SMILES	Pf growth 48h	Shiga toxin inh	NS1 inh	Giardia FBPA inh	Pf growth 96h	CHX counter
O=C(c1ccc2ccccc2c1)N1CCc2ccccc21	-21%	48	10%	-12%	?	37*
CCN(CC)C(=O)Cn1c(=O)n(C)c2ccccc21	·	-15	2%	5%	0%	-1
CC1(C)Cc2c(sc(NC(=O)Nc3ccccc3)c2C(N)=O)CO1	65%	72	6%	-29%	?	33*
O=S(=O)(N/N=C/c1ccc(Cl)cc1)c1ccc(Cc2ncc(C(F)(F)F)cc2Cl)s1	14%	-6	17%	5%	·	-1
COc1ccc(CN(CCC(c2ccccc2)c2ccc(OC(C)C)cc2)C(=O)CCl)cc1OC (centres undefined)	?	-9	2%	-20%	3.7µM*	10
Cc1c(C(=O)N2CCCCC2)c(S(=O)(=O)N2c3ccccc3CC2C)c(C)n1C (centres undefined)	-8%	2	1%	7%	-18%	5
CN(C)c1ccc2c(c1)OC(N)=C(C#N)C2c1cccc(F)c1 (centres undefined)	13µM*	-5	-116%	-28%	?	-4
Cc1cccc(C)c1NC(=O)CNCC(=O)Nc1c(C)cccc1C	16%	-5	3%	1%	-3%	1
Cn1c2ccccc2c2cc(C(=O)OCC(=O)N3CC(=O)Nc4ccccc43)sc21	4.1µM*	-4	-37%	-8%	2%	-2
Cc1ccc(NC(=O)c2cc(-c3ccco3)on2)cc1C	332%	99*	-53%	1%	?	38*
O=C(O)[C@H]1[C@H]2C[C@H]3c4[nH]c5ccccc5c4CCN3C[C@@H]2CC[C@@H]1O	·	·	·	-28%	·	·
O=P(O)(CCP(=O)(O)c1ccccc1)c1ccccc1	·	·	-2%	·	·	·
Cc1ccc(/C=C/C(=O)NCc2cccs2)c(C)c1	70%	53*	-8%	?	?	37*
O=C(NC(=S)Nc1ccccc1C(=O)O)c1ccc2ccccc2c1	56%	32	-30%	?	0%	15*
CC(C)[C@H](NC(=O)[C@@H]1CSSC[C@H](NC(=O)[C@H](CC(=O)O)NC(=O)[C@H](C)NC(=O)[C@@H](NC(=O)CNC(=O)[C@H](C)N)[C@@H](C)O)C(=O)N[C@@H](Cc2ccccc2)C(=O)N[C@@H](Cc2c[nH]c3ccccc23)C(=O)N[C@@H](CCCCN)C(=O)N[C@@H](Cc2ccc(O)cc2)C(=O)N1)C(=O)O	·	-6	·	-1%	·	-2
CCO[C@H]1OC(C(=O)N2CCCCCCC2)=C[C@@H](c2coc3ccccc3c2=O)[C@@H]1CCCO	-12%	-10	-3%	11%	?	-1
CCCCNC(=S)NCCN1CCN(C(=S)NCCCC)CC1	-15%	-9	·	4%	-15%	1
COc1cc2c(cc1OC)CN(C(=O)c1cc(C3CC3)nn1-c1ccccc1)CC2	?	·	·	·	5.9µM*	·
COC(=O)c1c(NC(C)=O)sc(C(=O)Nc2ccccc2F)c1C	50%	13	-1%	1%	41%	7
CN1CCOc2ccc(S(=O)(=O)N3CCN(S(=O)(=O)c4c(F)cccc4F)CC3)cc21	?	-2	·	·	?	0
Cc1cccc(C)c1NC(=O)CN1CCN(CCCC(c2ccc(F)cc2)c2ccc(F)cc2)CC1	12µM*	·	·	1%[21.7 µM]	4.5µM*	·
Cc1cccc(C)c1NC(=O)CN(C)C(=O)[C@H](C)NC(=O)c1ccco1	0%	·	·	·	-5%	·
CC[C@H](C)[C@@H](NC(=O)O[C@@H]1C(=O)c2ccc(OC)cc2O[C@H]1c1ccc2c(c1)OCO2)C(=O)OC	·	·	·	3%	·	·
Cc1cc(C(=O)COC(=O)c2ccc[nH]c2=O)c(C)n1C1CC1	61%	58*	6%	1%	40%	27*
CC(C)CCOC(=O)c1ccc(N(C)C)cc1	141%	·	·	·	58%	·
CCN(CC)c1ccc(CNc2nc3ccccc3n2CC)cc1	22%	-13	-51%	6%	3%	2

Compound activity as filed in PubChem BioAssay.
